Tau ThT inhib: blocks human tau fibril formation measured by thioflavin T | recombinant tau K18 P301L, heparin-induced fibrillization, ThT fluorescence | 2.1% of 270,000 active | AID 1460 | Potency, µM (top dose mostly 57.4 µM), usual class: inhibitors; further: nearly all actives have a fitted effect of over 55% in size
Target sequence (P10636 561-689 P618L limits assumed): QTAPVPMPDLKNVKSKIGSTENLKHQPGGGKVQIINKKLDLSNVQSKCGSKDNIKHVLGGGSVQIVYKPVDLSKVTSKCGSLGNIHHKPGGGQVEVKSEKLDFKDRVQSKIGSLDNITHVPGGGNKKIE
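Tau K18 P301L fragment (15 uM unlabeled plus 0.24 uM Alexa 594-labeled) in 100 mM sodium acetate pH 7 with compound, fibrillization induced by 20 uM heparin for 6 hr at 37 C. Thioflavin T (30 uM) added, fluorescence read after 1 hr (ex 450, em 510 nm).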
TR SRC2 fluor cs: alters Texas Red total fluorescence, flagging assay interference. Potency, µM (top dose mostly 106 µM). TRb/SRC2 Texas Red total fluorescence interference. 0.29% of 280,000 active. AID 1479; active means well fitted curve in either direction with a large enough effect; inconclusive means small, poorly fitted or top-dose-only effect
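Human TRβ ligand-binding domain (0.6 uM) and Texas Red SRC2 peptide (20 nM) in Tris buffer with 1 uM T3 and 5% DMSO were incubated with pinned compound for 5 hr at ambient temperature. Total fluorescence was computed as S + 2P (555/632 nm).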
Tau fluor counter: counter-screen for tau fibril formation inhibitors | tau K18 P301L Alexa594 fluorescence, heparin fibrillization | Potency, µM (top dose mostly 57.7 µM) | 0.93% of 280,000 active; further: nearly all actives have a fitted effect of over 55% in size
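Human tau K18 P301L (15 uM unlabeled, 0.24 uM Alexa 594-labeled) in 100 mM sodium acetate pH 7 with 20 uM heparin, 6 hr at 37 C. ThT 30 uM added, 1 hr ambient; Alexa 594 FP and total fluorescence read at 555/632 nm.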
Tau FP inhib: inhibitors of human tau fibril formation; P10636; K18 P301L tau heparin fibrillization, Alexa594 FP, 6 h; Potency, µM (titrated, usually from 57.7 µM), usual class: inhibitors; 0.39% of 280,000 active; further: nearly all actives have a fitted effect of over 55% in size
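Human tau K18 […] P301L fragment, 15 uM unlabeled plus 0.24 uM Alexa 594-labeled tau (final), with compound and 20 uM heparin in 100 mM sodium acetate pH 7; 6 hr at 37 C, then Alexa 594 FP read.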
TRb-SRC2 inh: disrupts binding of human TR beta to SRC2; Potency, µM (highest dose often 106 µM), actives largely listed as inhibitors; AID 1469; P10828; 0.065% of 280,000 active; TRbeta-SRC2 peptide binding, fluorescence polarization; receptor liganded with 1 µM T3; further: nearly all actives have a fitted effect of over 50% in size
Target sequence (P10828 whole entry, looked up): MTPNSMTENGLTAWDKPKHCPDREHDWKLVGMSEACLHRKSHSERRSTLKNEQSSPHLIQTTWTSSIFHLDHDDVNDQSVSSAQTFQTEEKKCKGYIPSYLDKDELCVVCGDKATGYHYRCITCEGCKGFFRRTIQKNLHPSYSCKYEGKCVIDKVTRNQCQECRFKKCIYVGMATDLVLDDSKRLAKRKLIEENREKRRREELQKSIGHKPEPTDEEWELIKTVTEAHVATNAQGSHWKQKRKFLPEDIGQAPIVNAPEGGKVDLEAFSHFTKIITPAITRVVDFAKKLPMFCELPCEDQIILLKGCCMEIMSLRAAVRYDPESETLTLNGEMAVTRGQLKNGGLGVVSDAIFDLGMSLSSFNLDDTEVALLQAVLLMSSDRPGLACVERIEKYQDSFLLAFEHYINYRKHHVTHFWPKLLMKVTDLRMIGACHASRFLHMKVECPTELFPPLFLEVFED
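A fluorescence polarization screen tested compounds at multiple concentrations against complex formation between 0.6 uM TRb ligand-binding domain and 20 nM Texas Red SRC2 peptide, with 1 uM T3 present; readout after 5 hr.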
Hits are given with their value; – = inactive; ? = inconclusive; · = no result shown; [ ] = dose if it differs, or a comment. A selection: hits, their analogues and other compounds. The true share with any hit is near 3.1%. Unless noted, the call rests on the fitted dose curve; in most records, active means well fitted curve in the direction sought with a large enough effect; inconclusive means small, poorly fitted or top-dose-only effect, or another doubt; inactive means no such curve, though single readings can be large; an effect the other way counts as inactive or inconclusive.

SMILES	Tau ThT inhib	TR SRC2 fluor cs	Tau fluor counter	Tau FP inhib	TRb-SRC2 inh
Cc1cc(C)n(CCc2nc(-c3cccs3)cs2)n1	–	–	–	–	–
O=C(Nc1cccc(-c2cnc3ccccc3n2)c1)c1ccccc1	–	–	–	–	–
CCOC(=O)CC(NC(=O)c1cc2cc(Cl)ccc2oc1=O)c1ccc(C)cc1 (stereo unspecified)	–	14µM[quencher]	–	–	–
CCN(C(=O)CSc1nc2ccccc2n1Cc1ccccc1C#N)c1ccccc1	–	–	–	–	–
O=c1c2sc3ccccc3c2n(Cc2cccc(F)c2)c(=O)n1CCc1ccccc1	–	–	–	?	–
CN1/C(=C\C=C2/C(=O)Oc3ccccc3C2=O)C(C)(C)c2ccccc21	?	–	?	–	–
CCNC(=O)c1c(N)sc2c1CCCCC2	32µM	–	–	?	–
O=C1N=C(N2CCN(c3ccccc3)CC2)S/C1=C\c1ccco1	14.1µM	–	–	–	–
Nc1ccc(-c2nc3ccc(-c4nc5ccc(N)cc5[nH]4)cc3[nH]2)cc1	12.6µM	44.7µM[quencher]	12.6µM[quencher]	–	–
C/C(=N\NC(=O)CCC(=O)O)c1c(-c2ccccc2)c2cc(Br)ccc2[nH]c1=O	·	–	–	–	–
CC(C)Nc1ccc(Nc2ccnc3cc4ccccc4cc23)cc1	5µM	–	18µM[quencher]	–	–
COc1ccc(C2(C(=O)c3ccccc3)C(=O)c3ccccc3C2=O)cc1	14.1µM	–	?	?	–
O=S(=O)(NCCc1csc2nc(-c3ccc(Cl)cc3)nn12)c1ccc2c(c1)OCCO2	–	–	–	?	–
O=C(CSc1ccc(-c2cccnc2)nn1)c1ccc([N+](=O)[O-])cc1	14µM	–	?	–	–
COc1ccc(S(=O)(=O)c2c(Nc3ccccc3F)sc(C(=O)c3cccc(OC)c3)c2N)cc1	–	–	–	?	–
CC(C)CC(CSc1ccc(Br)cc1)N1CCN(C)CCC1=O (stereo unspecified)	·	–	·	·	–
c1ccc2cc3c(ccc4ccccc43)cc2c1	·	–	·	·	–
O=[N+]([O-])c1cccc(/C=N/n2cnnc2)c1O	16µM	–	–	–	–
CCCCCC(O)c1ccc([C@H]2CCC(=O)[C@@H]2CCCCCCC(=O)O)cc1 (stereo partly specified)	·	–	·	·	–
CC(C)Cn1[nH]c2c3c(ccc2c1=O)C(=O)c1ccccc1C3=O	14µM	–	?	–	–
Cc1cc(/C=N\NC(=O)COc2cccc3cccnc23)c(C)n1-c1ccccc1	25µM	–	?	–	–
O=C(Cn1nc(Cc2cccnc2)c2ccccc2c1=O)Nc1cccc(C(F)(F)F)c1	?	–	?	–	–
Cc1cc(Nc2ccc(Cl)cc2)nc(NCc2ccccc2)n1	–	–	18µM[quencher]	?	–
CC(=O)c1cccc(Nc2ncnc3c2cnn3-c2cccc(Cl)c2)c1	–	–	?	?	–
O=C(Nc1ccc(Cl)c(Cl)c1)Nc1ccc(Br)cc1F	?	–	?	7.08µM	–
SMILES	Tau ThT inhib	TR SRC2 fluor cs	Tau fluor counter	Tau FP inhib	TRb-SRC2 inh
CCOC(=O)C1(C)/C(=N/Nc2ccccc2)C(=O)C(=O)N1c1ccccc1 (stereo unspecified)	18µM	–	–	–	–
NC(=O)c1sc2nc3c(c(-c4ccco4)c2c1N)CCC3	?	–	–	–	–
COc1ccc(NC(=O)Cn2ncc3c4ccccc4n(Cc4ccccc4)c3c2=O)cc1OC	–	–	–	–	–
CCCCN(CCCNC(=O)c1cc(Nc2ccc(OC)c(OC)c2)nc2ccccc12)c1ccccc1	–	–	7.1µM[quencher]	–	–
Nc1nc(-c2ccc(Br)s2)c(Br)s1	?	–	14.1µM[quencher]	–	–
Cc1c(NC(=O)c2cccs2)cccc1-c1nc2cc(Cl)ccc2o1	–	–	?	–	–
CC12C=C(/C=C/c3ccc(F)cc3)C(C)(C1)C(c1ccc(F)cc1)CC2=O (stereo unspecified)	–[11.5 µM]	–[11.2 µM]	–[11.6 µM]	–[11.6 µM]	–[11.2 µM]
O=C(N/N=C\c1ccc([N+](=O)[O-])o1)c1ccc(O)cc1	·	–	·	·	–
CCCCN(CCCC)C(=O)c1cc(Cl)ccc1[N+](=O)[O-]	–	–	–	–	–
Cc1cc(C)c2c(=O)n(CC(=O)Nc3cccc(F)c3)sc2n1	14.1µM	–	–	14.1µM	–
O=C(/C(=C/O)N=Nc1ccccc1)c1cccs1	28µM	–	–	–	–
COc1cccc(COCCN2CCN(S(=O)(=O)c3ccccc3)CCC2=O)c1	·	–	·	·	–
CCC(Sc1nc2nccnc2c(=O)n1Cc1ccc(F)cc1)C(=O)NC1CCCCC1 (stereo unspecified)	–	–	–	–	–
CCc1ccc(CNC(=O)c2ccc(CS(=O)(=O)Cc3ccccc3C)o2)cc1	–	–	–	–	–
Cc1ccc(NC(=O)c2sc(-n3nc(C)c(CCC(C)C)c3C)nc2C)cc1C	?	–	–	–	–
CCOC(=O)c1sc(N/N=C/c2ccccc2)nc1C	?	–	?	–	–
COc1cc(NS(C)(=O)=O)ccc1Nc1c2ccccc2nc2ccccc12	14µM	–	?	–	–
COc1cc(NC(=O)c2cc3c(Cl)nc4ccccc4c3s2)cc(OC)c1OC	?	–	8.9µM[quencher]	–	–
CC(=O)c1ccc(NC(=S)NC(C)c2ccc(Cl)cc2Cl)cc1 (stereo unspecified)	–	–	14µM[quencher]	32µM	–
CC(=O)c1ccc(N2C(=O)N(Cc3ccc(F)cc3)c3ccccc3S2(=O)=O)cc1	–	–	?	–	–
CCc1ccc(NC(=O)Cn2c(=O)n(-c3ccc(Cl)c(Cl)c3)c(=O)c3c(C)c(C)sc32)cc1	–	–	–	–	–
c1ccc(Nc2nc(-c3ccncc3)cs2)cc1	–	–	–	–	–
Oc1ccc(/C=C/c2cc(O)cc(O)c2)cc1	10µM	?	?	?	–
CCOC(=O)c1ccc(N2C(=O)c3[nH]nc(-c4ccc(OC)cc4)c3C2c2cccc(O)c2)cc1 (stereo unspecified)	?	–	?	15.8µM	–
CN(C)c1ccc(C(=O)/C=C/c2ccc(Br)cc2)cc1	?	–	–	–	–
CCCCCC(O)/C=C/C=C\CCCCCCCC(=O)O (stereo unspecified)	–	–	–	–	–
O=C(Nc1cccc(-c2csc(Nc3ccccc3)n2)c1)c1ccccc1	?	–	13µM[quencher]	–	–
O=C(NC1=C(Nc2ccc(Cl)cc2)C(=O)c2ccccc2C1=O)c1ccccc1	18µM	–	?	–	–

Bioassay records from PubChem.
